In PubChem BioAssay AID2284117 (EPA ToxCast):
The source made the active and inactive calls. How the source made its calls: active means hit-call score of the fitted dose curve at least 0.9, where 1 is the maximum; inactive means score below 0.9.

These compounds were tested against human PDE4A1A Phosphodiesterase, PDE4A (gene 5141) (UniProt P27815) (assay: ERF_FR_ENZ_hPDE4A: Eurofins (ERF) Enzymatic LeadHunter Assay for human PDE4A1A Phosphodiesterase).
Description: ERF_FR_ENZ_hPDE4A is a biochemical, single-readout assay that uses extracted gene-proteins in a cell-free assay. Measurements were taken 0.33 hour after chemical dosing in a 96-well plate. See PDE4A1A Human Phosphodiesterase Enzymatic Assay, Cerep.ERF_FR_ENZ_hPDE4A is an assay component calculated from the ERF_FR_ENZ_hPDE4A assay. It is designed to measure enzyme activity using a type of enzyme reporter as detected by scintillation counting with radiometry technology.Data from the assay component ERF_FR_ENZ_hPDE4A was analyzed at the assay endpoint, ERF_FR_ENZ_hPDE4A, in the positive analysis fitting direction relative to DMSO as the negative control and baseline of activity. Using a type of enzyme reporter, loss-of-signal activity can be used to understand changes in enzymatic activity as they relate to gene PDE4A. To generalize the intended target to other relatable targets, this assay endpoint is annotated to the phosphodiesterase intended target family, where the subfamily is cyclic nucleotide signaling.
Human cells are incubated for 10 minutes at room temprature with [3H]cAMP + cAMP (0.5uM) as sunstrate and Nitrendipine as control inhibitor. Test Sample Requirements: Minimum for 1) Screen: 60 ul of 10 mM stock -OR- 1 mg (pre-weighed) for 10 uM final testing. 2) Dose Response: 90 ul of 10 mM stock -OR- 1 mg (pre-weighed) for a top concentration at 10 uM.

Sequence of human PDE4A1A Phosphodiesterase, PDE4A (gene 5141) (P27815 whole entry, looked up): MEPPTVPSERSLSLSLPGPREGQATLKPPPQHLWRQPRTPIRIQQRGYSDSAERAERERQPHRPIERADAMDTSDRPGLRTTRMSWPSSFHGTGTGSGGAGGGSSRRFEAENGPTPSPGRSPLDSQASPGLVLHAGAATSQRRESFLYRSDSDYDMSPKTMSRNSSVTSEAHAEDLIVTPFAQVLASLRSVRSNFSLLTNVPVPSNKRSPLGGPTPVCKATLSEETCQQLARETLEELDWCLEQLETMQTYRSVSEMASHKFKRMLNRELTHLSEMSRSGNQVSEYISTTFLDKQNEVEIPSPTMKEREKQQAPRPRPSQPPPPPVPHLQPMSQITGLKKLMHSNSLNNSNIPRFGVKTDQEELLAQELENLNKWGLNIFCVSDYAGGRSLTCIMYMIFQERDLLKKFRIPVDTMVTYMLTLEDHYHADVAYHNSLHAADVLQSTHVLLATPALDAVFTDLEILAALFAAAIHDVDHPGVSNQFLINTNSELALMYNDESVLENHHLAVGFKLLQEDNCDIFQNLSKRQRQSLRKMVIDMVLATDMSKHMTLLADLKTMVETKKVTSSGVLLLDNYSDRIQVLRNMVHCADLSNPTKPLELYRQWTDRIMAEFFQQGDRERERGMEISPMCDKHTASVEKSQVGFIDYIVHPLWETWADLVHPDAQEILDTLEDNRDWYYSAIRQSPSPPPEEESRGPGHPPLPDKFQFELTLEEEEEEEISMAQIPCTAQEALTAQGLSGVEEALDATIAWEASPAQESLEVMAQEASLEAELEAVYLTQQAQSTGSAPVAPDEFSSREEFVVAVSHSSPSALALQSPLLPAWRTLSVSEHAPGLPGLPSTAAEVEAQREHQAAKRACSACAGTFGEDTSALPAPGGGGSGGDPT

| SMILES | AC50 |
| --- | --- |
| COc1cc(CCC(=O)CC(=O)CCc2ccc(O)c(OC)c2)ccc1O | 2.66 µM (active) |
